Assay results taken from the supplement of paper PMC10849652.
Targets with a hit are over-represented here; the source holds about 8,800 in all. About 0.5% of all pairs of compound and target were hits. Values without a mark were called inactive.

Assays:
Experiment in all cases: log2 fold change, soluble protein after heating vs DMSO (PISA); higher = thermal stabilisation; K562 lysate, 10 uM; active = over 0.2 and 3.5 SD of the protein, either way, in both replicates (recomputed)
[1] = compound: NCC(=O)Nc1ccc(-n2nc(C(F)(F)F)cc2-c2ccc3c(ccc4ccccc43)c2)cc1
Procedure, shortened: (§1)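 K562 pellets were dounce-homogenised in PBS pH 7.4 with 1 mM MgCl2, and the crude extract at 1 mg/mL protein was treated with 10 μM compound for 30 min. Aliquots were heated for 3 min across 48°C-58°C, pooled, and brought to 0.5% NP-40 at 4°C; soluble protein was the supernatant after 21,000xg for 90 min. Soluble protein was quantified by TMTpro 16plex LC-MS/MS with channel sums equalised, and reported as log2 fold change in thermal stability against DMSO controls, with values from duplicates.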

vorinostat = compound: O=C(CCCCCCC(=O)Nc1ccccc1)NO [vorinostat]
Procedure, shortened: as §1

silmitasertib = compound: O=C(O)c1ccc2c(c1)nc(Nc1cccc(Cl)c1)c1ccncc12 [silmitasertib]
Procedure, shortened: as §1

[2] = compound: O=C1NC(=O)C(c2cnc3ccccn23)=C1c1cn2c3c(cc(F)cc13)CN(C(=O)N1CCCCC1)CC2
Procedure, shortened: as §1

entospletinib = compound: c1cn2cc(-c3ccc4cn[nH]c4c3)nc(Nc3ccc(N4CCOCC4)cc3)c2n1 [entospletinib]
Procedure, shortened: as §1

UniProt P49356, sequence (P49356 whole entry, looked up): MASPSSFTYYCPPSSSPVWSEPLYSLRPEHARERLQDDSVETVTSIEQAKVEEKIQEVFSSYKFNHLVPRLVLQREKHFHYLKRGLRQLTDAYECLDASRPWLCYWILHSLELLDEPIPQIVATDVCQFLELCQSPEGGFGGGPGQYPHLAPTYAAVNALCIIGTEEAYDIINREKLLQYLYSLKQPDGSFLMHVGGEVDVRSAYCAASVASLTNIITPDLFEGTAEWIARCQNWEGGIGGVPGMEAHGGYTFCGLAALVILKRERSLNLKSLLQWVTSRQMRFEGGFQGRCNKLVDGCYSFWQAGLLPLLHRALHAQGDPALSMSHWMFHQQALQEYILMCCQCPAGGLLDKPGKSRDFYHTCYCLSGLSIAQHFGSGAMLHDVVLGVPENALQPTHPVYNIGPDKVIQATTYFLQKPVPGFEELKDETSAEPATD
UniProt Q14153, sequence (Q14153 whole entry, looked up): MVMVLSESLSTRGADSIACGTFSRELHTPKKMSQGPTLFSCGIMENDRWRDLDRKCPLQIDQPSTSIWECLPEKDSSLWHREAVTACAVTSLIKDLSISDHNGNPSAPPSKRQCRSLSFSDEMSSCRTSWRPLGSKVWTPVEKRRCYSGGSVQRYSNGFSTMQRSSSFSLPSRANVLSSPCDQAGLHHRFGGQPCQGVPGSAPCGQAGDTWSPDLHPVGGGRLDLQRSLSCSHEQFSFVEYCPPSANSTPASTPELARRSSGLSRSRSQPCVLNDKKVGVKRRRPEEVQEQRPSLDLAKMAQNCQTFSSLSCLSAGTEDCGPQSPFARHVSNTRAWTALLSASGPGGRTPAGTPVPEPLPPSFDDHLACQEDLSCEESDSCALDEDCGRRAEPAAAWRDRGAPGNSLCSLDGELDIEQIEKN
UniProt Q9GZT9, sequence (Q9GZT9 whole entry, looked up): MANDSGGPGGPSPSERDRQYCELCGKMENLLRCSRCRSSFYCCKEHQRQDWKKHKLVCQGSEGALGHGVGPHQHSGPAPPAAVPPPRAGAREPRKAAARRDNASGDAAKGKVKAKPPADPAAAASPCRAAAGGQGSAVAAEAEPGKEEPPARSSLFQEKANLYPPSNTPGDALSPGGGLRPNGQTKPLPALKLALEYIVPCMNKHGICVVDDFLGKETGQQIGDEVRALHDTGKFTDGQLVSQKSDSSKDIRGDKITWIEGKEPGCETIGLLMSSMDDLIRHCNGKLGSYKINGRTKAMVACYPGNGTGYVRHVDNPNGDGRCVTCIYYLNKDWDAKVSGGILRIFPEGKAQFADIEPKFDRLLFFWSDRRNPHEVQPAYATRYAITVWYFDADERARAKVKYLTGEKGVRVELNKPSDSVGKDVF
UniProt A6NHQ2, sequence (A6NHQ2 whole entry, looked up): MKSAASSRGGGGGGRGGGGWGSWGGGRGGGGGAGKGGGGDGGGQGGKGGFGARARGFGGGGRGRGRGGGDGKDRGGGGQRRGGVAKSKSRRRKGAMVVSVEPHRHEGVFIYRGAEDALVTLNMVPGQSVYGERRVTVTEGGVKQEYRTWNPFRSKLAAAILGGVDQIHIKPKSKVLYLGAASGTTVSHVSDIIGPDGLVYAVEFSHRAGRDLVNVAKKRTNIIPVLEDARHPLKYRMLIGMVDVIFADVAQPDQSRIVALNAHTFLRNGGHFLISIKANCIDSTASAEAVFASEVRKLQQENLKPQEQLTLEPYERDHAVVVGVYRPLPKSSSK
UniProt Q06547, sequence (Q06547 whole entry, looked up): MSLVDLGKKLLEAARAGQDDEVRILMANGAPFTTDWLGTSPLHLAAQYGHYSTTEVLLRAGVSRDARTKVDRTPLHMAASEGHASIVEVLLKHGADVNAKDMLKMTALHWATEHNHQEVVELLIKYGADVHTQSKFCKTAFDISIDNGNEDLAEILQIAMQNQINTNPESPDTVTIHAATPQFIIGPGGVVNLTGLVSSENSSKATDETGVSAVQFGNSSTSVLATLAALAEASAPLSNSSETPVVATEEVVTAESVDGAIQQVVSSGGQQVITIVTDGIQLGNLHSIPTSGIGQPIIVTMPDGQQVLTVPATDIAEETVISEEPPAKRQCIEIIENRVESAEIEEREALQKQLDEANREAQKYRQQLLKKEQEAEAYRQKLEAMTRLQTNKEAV
UniProt Q10471, sequence (Q10471 whole entry, looked up): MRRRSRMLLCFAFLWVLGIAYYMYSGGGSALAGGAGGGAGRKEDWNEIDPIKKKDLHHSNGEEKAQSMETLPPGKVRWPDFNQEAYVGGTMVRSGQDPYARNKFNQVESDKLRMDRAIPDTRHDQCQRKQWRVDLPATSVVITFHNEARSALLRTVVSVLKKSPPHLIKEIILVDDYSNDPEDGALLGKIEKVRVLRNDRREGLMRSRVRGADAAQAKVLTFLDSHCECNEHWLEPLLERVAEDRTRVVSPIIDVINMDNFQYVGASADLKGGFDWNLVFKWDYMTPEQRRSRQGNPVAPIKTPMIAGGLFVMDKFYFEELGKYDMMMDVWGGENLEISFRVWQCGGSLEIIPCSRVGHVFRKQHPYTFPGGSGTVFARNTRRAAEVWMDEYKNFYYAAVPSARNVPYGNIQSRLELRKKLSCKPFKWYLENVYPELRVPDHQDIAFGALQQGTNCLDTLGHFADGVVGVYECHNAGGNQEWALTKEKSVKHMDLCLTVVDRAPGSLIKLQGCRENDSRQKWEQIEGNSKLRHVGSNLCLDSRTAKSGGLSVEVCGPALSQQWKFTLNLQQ
UniProt O95466, sequence (O95466 whole entry, looked up): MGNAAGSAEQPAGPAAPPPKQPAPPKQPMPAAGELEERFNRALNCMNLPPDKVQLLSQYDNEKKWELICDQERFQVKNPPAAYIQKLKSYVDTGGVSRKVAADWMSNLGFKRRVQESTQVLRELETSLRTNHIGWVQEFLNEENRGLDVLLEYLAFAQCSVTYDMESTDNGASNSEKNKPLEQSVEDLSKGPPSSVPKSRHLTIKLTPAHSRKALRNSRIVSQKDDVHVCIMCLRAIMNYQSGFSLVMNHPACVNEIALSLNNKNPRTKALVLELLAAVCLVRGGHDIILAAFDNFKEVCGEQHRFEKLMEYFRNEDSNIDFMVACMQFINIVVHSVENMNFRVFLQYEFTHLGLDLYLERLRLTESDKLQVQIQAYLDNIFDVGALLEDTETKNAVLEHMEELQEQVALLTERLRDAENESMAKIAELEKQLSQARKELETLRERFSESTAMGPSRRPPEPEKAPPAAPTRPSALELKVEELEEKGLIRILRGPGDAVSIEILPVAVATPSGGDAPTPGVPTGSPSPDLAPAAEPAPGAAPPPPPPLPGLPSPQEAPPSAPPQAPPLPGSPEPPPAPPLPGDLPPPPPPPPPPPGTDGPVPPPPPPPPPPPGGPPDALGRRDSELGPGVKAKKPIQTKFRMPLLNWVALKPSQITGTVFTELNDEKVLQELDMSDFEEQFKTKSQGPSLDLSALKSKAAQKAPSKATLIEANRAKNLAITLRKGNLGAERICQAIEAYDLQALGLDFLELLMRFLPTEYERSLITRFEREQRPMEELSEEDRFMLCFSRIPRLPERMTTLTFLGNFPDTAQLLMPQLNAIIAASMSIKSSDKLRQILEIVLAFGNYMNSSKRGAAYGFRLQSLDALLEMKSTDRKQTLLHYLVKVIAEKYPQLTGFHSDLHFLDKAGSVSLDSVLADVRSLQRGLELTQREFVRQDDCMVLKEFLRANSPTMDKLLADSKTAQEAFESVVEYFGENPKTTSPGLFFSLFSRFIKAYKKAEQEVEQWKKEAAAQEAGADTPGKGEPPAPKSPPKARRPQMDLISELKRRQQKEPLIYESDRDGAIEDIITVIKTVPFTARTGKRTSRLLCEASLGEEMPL
UniProt Q86UY5, sequence (Q86UY5 whole entry, looked up): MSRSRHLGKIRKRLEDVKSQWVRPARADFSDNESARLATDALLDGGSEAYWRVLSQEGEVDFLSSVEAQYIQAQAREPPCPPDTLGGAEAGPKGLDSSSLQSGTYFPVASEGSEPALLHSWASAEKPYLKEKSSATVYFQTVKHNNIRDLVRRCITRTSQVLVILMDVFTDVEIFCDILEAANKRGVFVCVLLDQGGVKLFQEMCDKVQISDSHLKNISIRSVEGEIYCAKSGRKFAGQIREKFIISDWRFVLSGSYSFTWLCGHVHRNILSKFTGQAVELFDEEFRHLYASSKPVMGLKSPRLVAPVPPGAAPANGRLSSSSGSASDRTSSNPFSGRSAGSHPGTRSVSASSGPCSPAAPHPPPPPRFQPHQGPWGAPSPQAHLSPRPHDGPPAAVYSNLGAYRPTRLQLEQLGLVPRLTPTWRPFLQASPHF

Target | log2 fold change [1] | log2 fold change (vorinostat) | log2 fold change (silmitasertib) | log2 fold change [2] | log2 fold change (entospletinib)
EP300 (UniProt Q09472) | 0.018 | -0.338 (active) | 0.06 | 0.015 | -0.005
EGLN1 (UniProt Q9GZT9) | 0.008 | -0.395 (active) | 0.025 | -0.024 | -0.009
FNTB (UniProt P49356) | 0.03 | 0.03 | -0.018 | -0.032 | -0.048
FAM83A (UniProt Q86UY5) | -0.049 | -0.417 (active) | -0.034 | -0.052 | -0.002
FAM53B (UniProt Q14153) | 0.056 | -0.06 | 0.049 | 0.02 | -0.003
GABPB1 (UniProt Q06547) | 0 | -0.299 (active) | 0.008 | -0.052 | -0.004
GALNT2 (UniProt Q10471) | -0.018 | 0.069 | 0.008 | -0.09 | -0.034
FBLL1 (UniProt A6NHQ2) | 0.006 | 0.094 | 0.034 | -0.017 | -0.014
FMNL1 isoform 3 (UniProt O95466) | 0.051 | -0.292 (active) | -0.01 | 0.071 | -0.066
